Common to all, as to test: PBM; 200 nM protein, PBS
What all share (details): dsDNA, one strand shown

Assay [1] addresses CRX (Homo sapiens, UniProt O43186 26-111).
Assay [2] addresses CRX (Homo sapiens, UniProt O43186 26-111, E42D).
A further assay deals with PITX2 (Homo sapiens, UniProt Q99697 72-157).
For assay [3], the target named is CRX (Homo sapiens, UniProt O43186 26-111, R41L).
The target of assay [4] is VAX1 (Homo sapiens, UniProt Q5SQQ9 86-172).
The target in assay [5] is VAX1 (Homo sapiens, UniProt Q5SQQ9 86-172, T142I).
VAX1 (Homo sapiens, UniProt Q5SQQ9 86-172, T142I), sequence (Q5SQQ9 86-172 T142I): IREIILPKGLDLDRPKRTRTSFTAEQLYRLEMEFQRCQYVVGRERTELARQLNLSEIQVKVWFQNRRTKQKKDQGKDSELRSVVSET
The target in assay [6] is VAX1 (Homo sapiens, UniProt Q5SQQ9 86-172, K157R).
VAX1 (Homo sapiens, UniProt Q5SQQ9 86-172, K157R), sequence (Q5SQQ9 86-172 K157R): as the sequence (Q5SQQ9 86-172 T142I) above, with I57T, K72R counted along it
In assay [7] the target is NKX3-2 (Homo sapiens, UniProt P78367 192-278, P234S).
NKX3-2 (Homo sapiens, UniProt P78367 192-278, P234S), sequence (P78367 192-278 P234S): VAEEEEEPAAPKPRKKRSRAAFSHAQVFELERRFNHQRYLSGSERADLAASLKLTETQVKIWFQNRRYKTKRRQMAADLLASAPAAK
The target of assay [8] is NKX3-2 (Homo sapiens, UniProt P78367 192-278).
NKX3-2 (Homo sapiens, UniProt P78367 192-278), sequence (P78367 192-278): as the sequence (P78367 192-278 P234S) above, with S43P counted along it

CRX (Homo sapiens, UniProt O43186 26-111, R41L), sequence (O43186 26-111 R41L): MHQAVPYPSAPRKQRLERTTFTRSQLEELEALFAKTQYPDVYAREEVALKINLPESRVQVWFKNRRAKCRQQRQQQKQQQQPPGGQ
CRX (Homo sapiens, UniProt O43186 26-111), sequence (O43186 26-111): as the sequence (O43186 26-111 R41L) above, with L16R counted along it
CRX (Homo sapiens, UniProt O43186 26-111, E42D), sequence (O43186 26-111 E42D): as the sequence (O43186 26-111 R41L) above, with L16R, E17D counted along it
VAX1 (Homo sapiens, UniProt Q5SQQ9 86-172), sequence (Q5SQQ9 86-172): as the sequence (Q5SQQ9 86-172 T142I) above, with I57T counted along it

With GGATTACC, the binding signal in the assay with CRX [1] was 13.3 upbm affinity estimate (log intensity, higher = more binding, comparable within an allelic series); in the assay with CRX [2] it was 13.3 upbm affinity estimate (log intensity, higher = more binding, comparable within an allelic series); in the assay with PITX2, 13.1 upbm affinity estimate (log intensity, higher = more binding, comparable within an allelic series); with CRX [3] it was 13.3 upbm affinity estimate (log intensity, higher = more binding, comparable within an allelic series).

As for AGATTAAT, the binding signal with CRX [1] is 12.9 upbm affinity estimate (log intensity, higher = more binding, comparable within an allelic series); with CRX [2], 12.9 upbm affinity estimate (log intensity, higher = more binding, comparable within an allelic series); with PITX2 it was 12.6 upbm affinity estimate (log intensity, higher = more binding, comparable within an allelic series); in the assay with CRX [3], 12.5 upbm affinity estimate (log intensity, higher = more binding, comparable within an allelic series).

Consider ATGGATTA, for which the binding signal with CRX [1] was 13.2 upbm affinity estimate (log intensity, higher = more binding, comparable within an allelic series); with CRX [2], 13.2 upbm affinity estimate (log intensity, higher = more binding, comparable within an allelic series); with PITX2, 13.2 upbm affinity estimate (log intensity, higher = more binding, comparable within an allelic series); with CRX [3], 13 upbm affinity estimate (log intensity, higher = more binding, comparable within an allelic series).

Regarding CCGGTGCG, the binding signal was 8.15 upbm affinity estimate (log intensity, higher = more binding, comparable within an allelic series) with CRX [1]; 8.24 upbm affinity estimate (log intensity, higher = more binding, comparable within an allelic series) in the assay with CRX [2]; 7.06 upbm affinity estimate (log intensity, higher = more binding, comparable within an allelic series) with VAX1 [4]; 7.11 upbm affinity estimate (log intensity, higher = more binding, comparable within an allelic series) with VAX1 [5]; 8.27 upbm affinity estimate (log intensity, higher = more binding, comparable within an allelic series) in the assay with CRX [3]; 7.12 upbm affinity estimate (log intensity, higher = more binding, comparable within an allelic series) with VAX1 [6].

Consider GAGGATTA, for which the binding signal in the assay with CRX [1] was 13.5 upbm affinity estimate (log intensity, higher = more binding, comparable within an allelic series); with CRX [2] it was 13.6 upbm affinity estimate (log intensity, higher = more binding, comparable within an allelic series); with PITX2, 13.1 upbm affinity estimate (log intensity, higher = more binding, comparable within an allelic series); with CRX [3] it was 13.4 upbm affinity estimate (log intensity, higher = more binding, comparable within an allelic series).

Turning to ACTGCAGT, the binding signal with CRX [1] is 8.23 upbm affinity estimate (log intensity, higher = more binding, comparable within an allelic series); in the assay with CRX [2] it was 8.32 upbm affinity estimate (log intensity, higher = more binding, comparable within an allelic series); with CRX [3], 8.4 upbm affinity estimate (log intensity, higher = more binding, comparable within an allelic series).

Consider CTGGTCGA, for which the binding signal is 8.44 upbm affinity estimate (log intensity, higher = more binding, comparable within an allelic series) with CRX [1]; 8.35 upbm affinity estimate (log intensity, higher = more binding, comparable within an allelic series) in the assay with CRX [2]; 8.29 upbm affinity estimate (log intensity, higher = more binding, comparable within an allelic series) in the assay with CRX [3].

Turning to CCGAACCG, the binding signal with CRX [1] is 8.21 upbm affinity estimate (log intensity, higher = more binding, comparable within an allelic series); with CRX [2], 8.3 upbm affinity estimate (log intensity, higher = more binding, comparable within an allelic series); in the assay with CRX [3], 8.28 upbm affinity estimate (log intensity, higher = more binding, comparable within an allelic series).

Consider AGAGAGAC, for which the binding signal with CRX [1] was 8.36 upbm affinity estimate (log intensity, higher = more binding, comparable within an allelic series); with CRX [2], 8.46 upbm affinity estimate (log intensity, higher = more binding, comparable within an allelic series); with CRX [3] it was 8.33 upbm affinity estimate (log intensity, higher = more binding, comparable within an allelic series).

As for CCTGGTGC, the binding signal with CRX [1] is 8.29 upbm affinity estimate (log intensity, higher = more binding, comparable within an allelic series); in the assay with CRX [2], 8.25 upbm affinity estimate (log intensity, higher = more binding, comparable within an allelic series); with CRX [3], 8.32 upbm affinity estimate (log intensity, higher = more binding, comparable within an allelic series).

As for AATAATCT, the binding signal is 12.7 upbm affinity estimate (log intensity, higher = more binding, comparable within an allelic series) with CRX [1]; 12.7 upbm affinity estimate (log intensity, higher = more binding, comparable within an allelic series) with CRX [2]; 12.6 upbm affinity estimate (log intensity, higher = more binding, comparable within an allelic series) in the assay with CRX [3].

Regarding GTAGCAAC, the binding signal in the assay with CRX [1] is 8.55 upbm affinity estimate (log intensity, higher = more binding, comparable within an allelic series); with CRX [2], 8.49 upbm affinity estimate (log intensity, higher = more binding, comparable within an allelic series); in the assay with CRX [3] it was 8.42 upbm affinity estimate (log intensity, higher = more binding, comparable within an allelic series).

For the sequence CCGATCAG, the binding signal in the assay with CRX [1] is 9.74 upbm affinity estimate (log intensity, higher = more binding, comparable within an allelic series); with CRX [2] it was 9.63 upbm affinity estimate (log intensity, higher = more binding, comparable within an allelic series); in the assay with CRX [3], 9.48 upbm affinity estimate (log intensity, higher = more binding, comparable within an allelic series).

In the case of GCCAATCC, the binding signal with CRX [1] is 10.4 upbm affinity estimate (log intensity, higher = more binding, comparable within an allelic series); with CRX [2] it was 10.3 upbm affinity estimate (log intensity, higher = more binding, comparable within an allelic series); with CRX [3], 10.1 upbm affinity estimate (log intensity, higher = more binding, comparable within an allelic series).

Regarding AGTGTGTC, the binding signal with CRX [1] is 8.28 upbm affinity estimate (log intensity, higher = more binding, comparable within an allelic series); with CRX [2], 8.38 upbm affinity estimate (log intensity, higher = more binding, comparable within an allelic series); in the assay with CRX [3] it was 8.38 upbm affinity estimate (log intensity, higher = more binding, comparable within an allelic series).

GATTATCC: the binding signal in the assay with CRX [1] was 12.9 upbm affinity estimate (log intensity, higher = more binding, comparable within an allelic series); with CRX [2], 12.9 upbm affinity estimate (log intensity, higher = more binding, comparable within an allelic series); in the assay with CRX [3], 12.8 upbm affinity estimate (log intensity, higher = more binding, comparable within an allelic series).

For AGTGCACG, the binding signal was 8.25 upbm affinity estimate (log intensity, higher = more binding, comparable within an allelic series) with CRX [1]; 8.27 upbm affinity estimate (log intensity, higher = more binding, comparable within an allelic series) with CRX [2]; 8.23 upbm affinity estimate (log intensity, higher = more binding, comparable within an allelic series) with CRX [3].

On to CTCTCTCC, for which the binding signal was 8.11 upbm affinity estimate (log intensity, higher = more binding, comparable within an allelic series) with CRX [1]; 8.15 upbm affinity estimate (log intensity, higher = more binding, comparable within an allelic series) in the assay with CRX [2]; 8.3 upbm affinity estimate (log intensity, higher = more binding, comparable within an allelic series) with CRX [3].

In the case of GGGCTCCA, the binding signal with CRX [1] is 8.35 upbm affinity estimate (log intensity, higher = more binding, comparable within an allelic series); with CRX [2], 8.31 upbm affinity estimate (log intensity, higher = more binding, comparable within an allelic series); with CRX [3], 8.31 upbm affinity estimate (log intensity, higher = more binding, comparable within an allelic series).

With CGGATTAC, the binding signal with CRX [1] is 13.4 upbm affinity estimate (log intensity, higher = more binding, comparable within an allelic series); in the assay with CRX [2] it was 13.3 upbm affinity estimate (log intensity, higher = more binding, comparable within an allelic series); in the assay with CRX [3] it was 13.3 upbm affinity estimate (log intensity, higher = more binding, comparable within an allelic series).

For CCTCGCCC, the binding signal in the assay with CRX [1] is 8.43 upbm affinity estimate (log intensity, higher = more binding, comparable within an allelic series); in the assay with CRX [2], 8.52 upbm affinity estimate (log intensity, higher = more binding, comparable within an allelic series); with CRX [3], 8.44 upbm affinity estimate (log intensity, higher = more binding, comparable within an allelic series).

For GGGCGCAC, the binding signal is 7.78 upbm affinity estimate (log intensity, higher = more binding, comparable within an allelic series) with CRX [1]; 7.93 upbm affinity estimate (log intensity, higher = more binding, comparable within an allelic series) with CRX [2]; 7.95 upbm affinity estimate (log intensity, higher = more binding, comparable within an allelic series) with CRX [3].

For the sequence AGATTATA, the binding signal in the assay with CRX [1] was 12.9 upbm affinity estimate (log intensity, higher = more binding, comparable within an allelic series); in the assay with CRX [2], 12.8 upbm affinity estimate (log intensity, higher = more binding, comparable within an allelic series); in the assay with CRX [3], 12.8 upbm affinity estimate (log intensity, higher = more binding, comparable within an allelic series).

With AATCACTA, the binding signal is 10.3 upbm affinity estimate (log intensity, higher = more binding, comparable within an allelic series) with CRX [1]; 10.2 upbm affinity estimate (log intensity, higher = more binding, comparable within an allelic series) with CRX [2]; 9.96 upbm affinity estimate (log intensity, higher = more binding, comparable within an allelic series) with CRX [3].

Turning to ACCAGTCG, the binding signal is 8.53 upbm affinity estimate (log intensity, higher = more binding, comparable within an allelic series) with CRX [1]; 8.43 upbm affinity estimate (log intensity, higher = more binding, comparable within an allelic series) with CRX [2]; 10.4 upbm affinity estimate (log intensity, higher = more binding, comparable within an allelic series) with NKX3-2 [7]; 8.32 upbm affinity estimate (log intensity, higher = more binding, comparable within an allelic series) with CRX [3]; 10.4 upbm affinity estimate (log intensity, higher = more binding, comparable within an allelic series) with NKX3-2 [8].

For ACAGGCAC, the binding signal with CRX [1] was 8.14 upbm affinity estimate (log intensity, higher = more binding, comparable within an allelic series); in the assay with CRX [2], 8.14 upbm affinity estimate (log intensity, higher = more binding, comparable within an allelic series); with CRX [3], 8.23 upbm affinity estimate (log intensity, higher = more binding, comparable within an allelic series).

Regarding CGTTCTAC, the binding signal in the assay with CRX [1] was 8.44 upbm affinity estimate (log intensity, higher = more binding, comparable within an allelic series); with CRX [2] it was 8.39 upbm affinity estimate (log intensity, higher = more binding, comparable within an allelic series); with CRX [3], 8.27 upbm affinity estimate (log intensity, higher = more binding, comparable within an allelic series).

On to CGATAATC, for which the binding signal with CRX [1] was 12.8 upbm affinity estimate (log intensity, higher = more binding, comparable within an allelic series); in the assay with CRX [2], 12.7 upbm affinity estimate (log intensity, higher = more binding, comparable within an allelic series); with CRX [3], 12.7 upbm affinity estimate (log intensity, higher = more binding, comparable within an allelic series).

Consider CGAGTGCG, for which the binding signal with CRX [1] is 8.19 upbm affinity estimate (log intensity, higher = more binding, comparable within an allelic series); with CRX [2] it was 8.15 upbm affinity estimate (log intensity, higher = more binding, comparable within an allelic series); with CRX [3], 8.17 upbm affinity estimate (log intensity, higher = more binding, comparable within an allelic series).

For the sequence ACGTCTCG, the binding signal in the assay with CRX [1] is 8 upbm affinity estimate (log intensity, higher = more binding, comparable within an allelic series); in the assay with CRX [2], 8.27 upbm affinity estimate (log intensity, higher = more binding, comparable within an allelic series); with CRX [3], 8.17 upbm affinity estimate (log intensity, higher = more binding, comparable within an allelic series).

Turning to TAATCCAA, the binding signal with CRX [1] was 13 upbm affinity estimate (log intensity, higher = more binding, comparable within an allelic series); in the assay with CRX [2], 13 upbm affinity estimate (log intensity, higher = more binding, comparable within an allelic series); in the assay with CRX [3], 12.8 upbm affinity estimate (log intensity, higher = more binding, comparable within an allelic series).

For CGCCCCTC, the binding signal with CRX [1] was 8.34 upbm affinity estimate (log intensity, higher = more binding, comparable within an allelic series); with CRX [2] it was 8.45 upbm affinity estimate (log intensity, higher = more binding, comparable within an allelic series); with CRX [3], 8.42 upbm affinity estimate (log intensity, higher = more binding, comparable within an allelic series).

For the sequence CGGGTCAC, the binding signal with CRX [1] was 7.89 upbm affinity estimate (log intensity, higher = more binding, comparable within an allelic series); with CRX [2], 8.08 upbm affinity estimate (log intensity, higher = more binding, comparable within an allelic series); with CRX [3] it was 8.09 upbm affinity estimate (log intensity, higher = more binding, comparable within an allelic series).
